Assay results as given in PubChem BioAssay AID602438 (Sanford-Burnham Center for Chemical Genomics, 2012).
Hit rate of the full screen: of about 360,000 compounds, about 3,100 (0.86%) were called active. The sample as a whole holds a higher share of actives than the screen did. Unmarked numbers belong to inactive results.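 How the source made its calls: active means inhibition or corrected inhibition above about 18%, plus a signal ratio from 0.5 to 1.5 (limit read from the data, passing the limit was not always enough); inactive means the rest.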

target: Neuropilin-1 (Homo sapiens) (UniProt O14786); experiment: modulators of CendR peptide binding to NRP-1, primary screen, biochemical, fluorescence polarization, uHTS (AID 602438); conditions: FAM-RPARPAR peptide binding to NRP-1, fluorescence polarization; at 25 µM; stronger effect = higher value
Sequence (O14786 whole entry, looked up): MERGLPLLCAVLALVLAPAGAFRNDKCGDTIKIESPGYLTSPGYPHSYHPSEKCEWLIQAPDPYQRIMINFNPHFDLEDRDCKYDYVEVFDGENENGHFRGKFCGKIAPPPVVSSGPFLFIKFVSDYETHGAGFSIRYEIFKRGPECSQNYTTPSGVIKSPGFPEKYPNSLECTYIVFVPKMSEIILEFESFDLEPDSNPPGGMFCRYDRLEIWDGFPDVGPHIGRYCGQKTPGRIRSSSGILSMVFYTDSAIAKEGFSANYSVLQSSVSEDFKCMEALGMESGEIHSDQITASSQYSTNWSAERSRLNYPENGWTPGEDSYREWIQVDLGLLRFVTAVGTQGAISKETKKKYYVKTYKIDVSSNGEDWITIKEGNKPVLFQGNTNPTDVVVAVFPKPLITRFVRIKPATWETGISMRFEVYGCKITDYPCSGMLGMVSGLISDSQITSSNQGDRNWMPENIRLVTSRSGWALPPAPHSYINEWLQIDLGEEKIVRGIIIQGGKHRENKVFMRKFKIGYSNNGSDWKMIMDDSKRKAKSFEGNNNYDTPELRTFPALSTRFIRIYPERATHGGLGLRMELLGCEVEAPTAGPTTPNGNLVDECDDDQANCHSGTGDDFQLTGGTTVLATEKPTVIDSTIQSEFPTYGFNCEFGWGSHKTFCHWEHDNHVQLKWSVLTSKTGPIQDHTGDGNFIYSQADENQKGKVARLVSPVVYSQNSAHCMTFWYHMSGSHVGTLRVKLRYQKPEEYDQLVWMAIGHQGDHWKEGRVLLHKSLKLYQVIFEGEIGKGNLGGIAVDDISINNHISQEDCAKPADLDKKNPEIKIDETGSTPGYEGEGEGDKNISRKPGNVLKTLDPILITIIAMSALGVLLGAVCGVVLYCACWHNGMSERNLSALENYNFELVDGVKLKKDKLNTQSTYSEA

| SMILES | inhibition |
| --- | --- |
| COc1ccccc1NC(=O)COC(=O)CNC(=O)C1CCCCC1 | 9.6% |
| CC1=C(C(N)=O)C(c2sccc2C)n2nnnc2N1 (centres undefined) | -5.6% |
| Cc1ccc(CNS(=O)(=O)c2ccc3c(c2)N(C)CCO3)cc1 | -8.8% |
| COc1ccc(C(=O)N2CC3(C)CC2CC(C)(C)C3)cc1OC (centres undefined) | 33.3% (active) |
| Cc1ccc(OCC(=O)Nc2ccc(C(=O)O)cc2NC(=O)COc2ccc(C)c(C)c2)cc1C | 0.7% |
| COc1ccc(C(C(=O)NCc2ccccc2)n2c(=O)c(-c3ccccc3)nc3ccccc32)cc1 (centres undefined) | -0.4% |
| S=c1[nH]nc(Nc2ccccc2)s1 | 0.6% |
| COc1ccc(CNC(=O)C2CCN(S(C)(=O)=O)CC2)cc1 | -11.1% |
| CNC(=O)N1c2ccccc2C=Cc2ccccc21 | 2.6% |
| CCN(CC)S(=O)(=O)c1ccc(C(=O)N2CCN(C3=NS(=O)(=O)c4ccccc43)CC2)cc1 | -0.8% |
| COc1cccc(N(C(=O)CNC(=O)c2ccco2)C(C(=O)NC2CCCCC2)c2cccnc2)c1 (centres undefined) | 5.7% |
| COc1ccc(S(=O)(=O)NC(C)C(=O)NCc2ccncc2)cc1Cl (centres undefined) | 22.5% (active) |
| COc1cccc2c(O)cc(=O)n(C)c12 | 19.9% (active) |
| Cc1nc(S(=O)(=O)c2ccc(Br)cc2)nc2c1CCC2 | 0.1% |
| CC(C)C1Cc2[nH][nH]c(=O)c2C(c2ccc(Cl)cc2)O1 (centres undefined) | -4.6% |
| CCCCN1CCNC1=S | -6.7% |
| O=C(C[n+]1cc(-c2ccc(Cl)c(Cl)c2)n2c1CCC2)c1cccs1 | -11.8% |
| COC(=O)Nc1nc2ccc(Sc3ccccc3)cc2[nH]1 | -0.3% |
| CCOc1ccc2c(c1)C(c1ccc(C)cc1)=NNC(c1ccc(C)cc1)=N2 | 5.9% |
| O=C1CCC/C=C/C[C@@H](CC(=O)N(CCO)Cc2ccccc2)C(=O)NC[C@H](c2ccccc2)O1 | 4.9% |
| CCC(=O)c1cn(CCOc2ccccc2OC)c2ccccc12 | -7% |
| COc1ccc(NS(=O)(=O)c2ccc(Oc3c(C#N)cccc3C#N)cc2)cc1 | 6.6% |
| Cc1cccc(OCC(=O)NC2CC(C)(C)NC(C)(C)C2)c1 | -1.1% |

| SMILES | inhibition |
| --- | --- |
| CCN(CC)c1ccc(C2C3CCCCC3(O)CCN2CC(=O)Nc2ccccc2)cc1 (centres undefined) | -12.5% |
| COC(=O)c1c(CCl)noc1C(=O)NC(C)C | 28.8% (active) |
| COc1ccc(CNC(=O)[C@H](Cc2c[nH]c3ccccc23)NC(C)=O)cc1OC | -6.3% |
| CCOC(=O)c1c(NC(=O)COC(=O)c2ccc(S(=O)(=O)C(F)F)cc2)sc(C(=O)N(C)C)c1C | -19.4% |
| COc1ccc(C2CC(c3cccs3)=NN2C(=O)CSc2nnc(N)s2)cc1OC (centres undefined) | 0.7% |
| Cc1cc(C(C)(C)C)cc(S(=O)(=O)Nc2ccc(C(=O)O)cc2)c1C | 7.7% |
| CC(OC(=O)c1cccc(S(=O)(=O)N2CCOCC2)c1)C(=O)NCC1CCCCC1 (centres undefined) | 8.2% |
| COC(=O)C1(C(=O)OC)C[C@H](c2ccccc2)N(Cc2ccccc2OC)[C@@H]1c1ccccc1 | 18.8% |
| CC(=O)N1CC2(C)CN(C(C)=O)CC(C)(C1)C2=O | 11.7% |
| COc1cc(/C=C/c2ccc(/C=C/c3cc(OC)c(OC)c(OC)c3)cc2)cc(OC)c1OC | 20.5% (active) |
| Cc1ccc2cccc([N+](=O)[O-])c2n1 | -4.4% |
| CC1(C)CN(c2ccc(-c3ccnc4ncnn34)cc2)C1=O | 9.3% |
| CCc1nnc(NC(=O)c2ccc(S(=O)(=O)NC3CCCCC3)cc2)s1 | -10.5% |
| CSc1ccccc1NC(=O)c1cc(Cl)sc1Cl | -5.4% |
| Cc1cc(=O)oc2c(C)c(OCC(=O)NCCN3CCOCC3)ccc12 | 25.8% (active) |
| Cc1ccc2c(c1)-c1c(ssc1=S)C(C)(C)N2C(=O)CN1C(=O)c2ccccc2C1=O | -1.5% |
| CCOC(=O)C1(C)CCCN(C(=O)c2ccc(F)c(Cl)c2)C1 (centres undefined) | 16.4% |
| CC1(C)NC(=O)N(CC(=O)N2CCN(S(=O)(=O)c3ccccc3F)CC2)C1=O | -17.9% |
| COc1ccc(COCCN2CCN(S(=O)(=O)c3ccccc3)CCC2=O)cc1 | 28.5% (active) |
| COc1ccccc1OCCC(=O)OCC(=O)NC(=O)NC(C)(C)C | -7.2% |
| O=C1OC[C@@H]2CCCN2C(=O)[C@H](CC(=O)N(CCO)Cc2ccccc2)C/C=C\CC[C@@H]1Cc1ccc(F)cc1 | 4.4% |
| COCCNC(=O)C1CCCN(Cc2ccccc2Cl)CC1 (centres undefined) | 2% |
| Cc1ccc(C(=O)OCC(=O)NC(=O)Cc2ccccc2)c(O)c1 | 20.4% (active) |

| SMILES | inhibition |
| --- | --- |
| COC(=O)C1CCN(CC(N)=O)CC1 | -10.1% |
| CN(C)C(=O)COC(=O)c1cccc(S(=O)(=O)N2CC3(C)CC2CC(C)(C)C3)c1 (centres undefined) | 9.7% |
| O=C(C1CCN(CC2CCCCC2)CC1)N1CCCC1 | 10.7% |
| O=C(C1CCCO1)N(c1ccc(F)cc1)C1C=CS(=O)(=O)C1 (centres undefined) | -10.6% |
| O=C(O)c1ccc(F)c(S(=O)(=O)Nc2ccccc2)c1 | -11.7% |
| COC(=O)c1cc(NC(=O)CN2CCN(C(C)=O)CC2)cc(C(=O)OC)c1 | 3% |
| COc1ccc(N(CC(=O)NCCSCc2cccc(Cl)c2)S(C)(=O)=O)cc1 | -7.7% |
| O=[N+]([O-])c1ccc(N2CCN(c3ccc(O)cc3)CC2)c(Cl)c1 | -3.9% |
| CN(C)C(=S)N=c1ssc(=S)n1Cc1ccco1 | -2.5% |
| Cc1ccc(S(=O)(=O)N2CCN(S(=O)(=O)N3CCOCC3)CC2)cc1 | 0% |
| Nc1nc2c(Br)ccc(Br)c2cc1C(=O)NCCc1ccccc1 | 6.1% |
| Cc1nn(C)c(Cl)c1CN1CCC(n2nccc2NC(=O)C2CCCC2)CC1 | -2.2% |
| O=C(COC(=O)c1ccc(S(=O)(=O)Nc2ccccc2)cc1)NCC1CCCO1 (centres undefined) | 9.7% |
| COc1ccccc1OCCC(=O)OCC(=O)NCc1ccccc1 | 31.3% (active) |
| Cc1cc(NS(=O)(=O)c2ccc(NC(=O)C(C)Oc3cccc(C)c3C)cc2)nc(C)n1 (centres undefined) | -7.8% |
| O=C(NC(=O)c1ccccc1N1CCCCC1)Nc1ccc(Br)cc1 | 5.9% |
| CCOC(=O)c1ccc2[nH]c3c(c2c1)CCCC3NC=O (centres undefined) | -0.5% |
| COc1cc([N+](=O)[O-])ccc1NC(=S)N1CCN(c2ccccn2)CC1 | 32.1% (active) |
| O=C(N/N=C/c1ccco1)c1csc2c1CCCC2 | 26.9% (active) |
| N#CCN(C(=O)COC(=O)C1CC2CCCC(C1)C2=O)c1ccccc1 (centres undefined) | -17.5% |
| Cc1ccc2c(c1)C1CN(C)CCC1N2C(=O)c1ccccc1NS(=O)(=O)c1ccc(F)cc1C (centres undefined) | 37.9% (active) |
| CCOc1ccc(/C(O)=C2/C(=O)C(=O)N(Cc3cccnc3)C2c2ccc(N(C)C)cc2)c(C)c1 (centres undefined) | 6.1% |
| Cc1cc(OCCOc2cccc3cccnc23)c(C)cc1Cl | -14.2% |

| SMILES | inhibition |
| --- | --- |
| COc1ccc(C2CC(c3cccs3)=NN2C(=O)COC(=O)c2cc3ccccc3cc2O)cc1OC (centres undefined) | 6.7% |
| COc1ccc(CN(C)C(=O)Cc2c[nH]c3ccccc23)c(OC)c1OC | -1.4% |
| COc1ccc(CCN=C2SCC(=O)N2C)cc1OC | 0.9% |
| C/C=C/C(=O)Nc1ccc(N2CCN(c3ccc(C(F)(F)F)cn3)CC2)nc1 | 6.8% |
| COC(=O)c1cccc(NC(=O)CSc2nc(C)cc(=O)[nH]2)c1 | -10.7% |
| Cc1cc(OC(C)C(=O)NC2CC(C)(C)NC(C)(C)C2)c2c(C)cc(=O)oc2c1 (centres undefined) | 1.2% |
| COc1ccccc1N(CCOc1ccccc1)S(=O)(=O)c1ccccc1 | 26.1% (active) |
| O=C(c1ccccc1)c1cccn1CC(=O)N1CCN(c2ccc(F)cc2)CC1 | -4.3% |
| Cc1cccc(NC(=O)C2CCN(C(=O)NC3CCCCC3)CC2)c1 | -7.7% |
| COc1cccc(-c2ccc3c(c2)N(Cc2ccccc2OC)C(=O)C(C)S3)c1 (centres undefined) | 21.5% (active) |
| CCOC(=O)C1(Cc2ccccc2C(F)(F)F)CCN(C(=O)c2cc(C)n(C)n2)CC1 | -5.9% |
| Cc1ccc(C(CC(=O)O)NC(=O)c2ccc(S(=O)(=O)N3CCCC3)cc2)cc1 (centres undefined) | -5.6% |
| OCC[C@H]1C[C@H](O)[C@@H](O)[C@]2(CCCCO2)O1 | 28.3% (active) |
| Cc1cc(C)c(C(=O)CSc2nc(C)cc(=O)[nH]2)c(C)c1 | 26.7% (active) |
| CCc1nonc1NC(=O)c1oc2ccc(Cl)cc2c1C | 13.2% |
| COc1cccc(CNC(=O)CN(C)S(=O)(=O)c2ccc3c(c2)c(=O)n(C)c(=O)n3C)c1 | -1.6% |
| COc1cccc(NC(=O)N2CCC(NC(=O)C(Cc3cccc(C)c3)NC(C)=O)CC2)c1 (centres undefined) | 9.8% |
| Cc1ccc(NC2CCCN(C(=O)CCc3cn[nH]c3)C2)cc1C (centres undefined) | 5.4% |
| O=C(Nc1cccc(OCC(=O)N2CCOCC2)c1)C1CCCCC1 | 21.3% (active) |
| Cc1ccccc1NC(=O)c1cc(S(=O)(=O)N2CCOCC2)cs1 | 15% |
